42 sequences from publication PMC7819943, “Rice protein-binding microarrays: a tool to detect cis-acting elements near promoter regions in rice” can be followed below.

Whole data set: some 39,000 sequences, median “fluorescence intensity (a.u.)” near 4,300, cut for the highest 2% near 39,000. Shown is part of a subset that was picked to be rich in the highest values.

The experiment addresses T1, OsSMF1 (Oryza sativa, UniProt Q6ZLB0 1-436).
T1 sequence: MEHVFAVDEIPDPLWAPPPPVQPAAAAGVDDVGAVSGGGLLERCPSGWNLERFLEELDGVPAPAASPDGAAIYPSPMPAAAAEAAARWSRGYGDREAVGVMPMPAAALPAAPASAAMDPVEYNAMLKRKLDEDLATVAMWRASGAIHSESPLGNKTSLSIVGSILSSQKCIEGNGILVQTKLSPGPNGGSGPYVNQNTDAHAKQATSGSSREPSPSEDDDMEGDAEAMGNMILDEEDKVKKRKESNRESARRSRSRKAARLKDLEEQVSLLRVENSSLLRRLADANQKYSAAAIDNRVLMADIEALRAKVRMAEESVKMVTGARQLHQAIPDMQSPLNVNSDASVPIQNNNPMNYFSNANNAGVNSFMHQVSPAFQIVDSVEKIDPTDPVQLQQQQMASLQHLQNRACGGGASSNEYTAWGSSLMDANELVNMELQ
Briefly: protein-binding microarray (RPBM); PBS, 2% BSA, 51.3 ng/ul salmon testes DNA, 50 uM zinc acetate, 200 nM TF, 25 C, 1 h; high values mean tight binding. Particulars: protein: recombinant; tags: N-terminal polyhistidine and DsRed monomer fusion (pET32a); chain copies: 2; label: CyDye5-dUTP incorporated in the synthesized complementary strand; 3' TTTTT single-stranded linker to array surface; dsDNA, one strand shown. In outline:
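Transcription factors, each fused N-terminally to a polyhistidine tag and DsRed, were expressed in E. coli BL21-CodonPlus and purified on Ni–NTA. A custom Agilent array was made double-stranded by primer extension with Cy5-dUTP and blocked with 2% BSA. It was incubated with 200 nM protein in PBS, 2% BSA, salmon testes DNA and 50 µM zinc acetate at 25 °C for 1 h, then washed. The binding signal is per-feature fluorescence intensity (arbitrary units) read on an Axon 4000B scanner.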
“ATTCTTGCTACCTATAATTGCAACATGACAGAGTGTTAAGCGGAGTCACCTAGTGCAG”: the binding signal is 3480 fluorescence intensity (a.u.). The same measure for “TGTTTACGTCCAACGTTTAACCGCTCGTCTTATTTGAAATCGGAGTCACCTAGTGCAG”: 21000 fluorescence intensity (a.u.). The same measure for “ACTGTTATTCCTACAGGCCAAAGCTGACCTAACCAATTCACGGAGTCACCTAGTGCAG”: 46800 fluorescence intensity (a.u.); for “ATACCGGTGCGTTACAACGAGGTGAATGTTATTTTAATTTCGGAGTCACCTAGTGCAG”: 25200 fluorescence intensity (a.u.). As for “GATAGGCAAAGCTTCGAACTTTGGGCTGAAAACAAATTTTCGGAGTCACCTAGTGCAG”, the figure is 28400 fluorescence intensity (a.u.); as for “TTGTCGCGATGTGCCCCTTCTACGGGGTGCCACGTCACATCGGAGTCACCTAGTGCAG”, 39500 fluorescence intensity (a.u.); as for “GGGAGGTGTGGTGATCGATCGCCATGCGCGGATTTTCTAACGGAGTCACCTAGTGCAG”, 5590 fluorescence intensity (a.u.).

Take “AGTTGATAAATTTCAGAAAATTTTGATGACAAAGCAAAGCCGGAGTCACCTAGTGCAG”: the binding signal was 5580 fluorescence intensity (a.u.).

Turning to “GTTGACCGTCTACGTGGCATTCCACGTAGGCAGCTCATTTCGGAGTCACCTAGTGCAG”, the binding signal was 16600 fluorescence intensity (a.u.). As for “GGTTGAATCAAATTGTTCCTCTGTTACACTTACACATCATCGGAGTCACCTAGTGCAG”, the figure is 3250 fluorescence intensity (a.u.); as for “GCAGTATATGTGTGTGTGCTTTCTTTTGGGATAGAGTCTGCGGAGTCACCTAGTGCAG”, 3460 fluorescence intensity (a.u.); as for “AGCAGGAGAAGGGACCGAGAGAAGAGTCGCAGAGAGAGAGCGGAGTCACCTAGTGCAG”, 3660 fluorescence intensity (a.u.). The same measure for “TGTGTCATGGCTGATGTCAGCTCAGCATATATATATTCAGCGGAGTCACCTAGTGCAG”: 14900 fluorescence intensity (a.u.); for “CCAATTTGACGTGAAATGTTTAGATGATCTCTTGCCAGTACGGAGTCACCTAGTGCAG”: 3150 fluorescence intensity (a.u.); for “GATCGAGCGGCAGGCCAGCAGTAACCTGGCCGAGAAGTTGCGGAGTCACCTAGTGCAG”: 64500 fluorescence intensity (a.u.).

Consider “GTAGACGAAGACCTGGCAAGTCCTTGGGCTTAAATCTCACCGGAGTCACCTAGTGCAG”, for which the binding signal is 17800 fluorescence intensity (a.u.).

Consider “CAACATTAGCAATTAAAATTGCGGGTTATTTGTAAAAGTCCGGAGTCACCTAGTGCAG”, for which the binding signal was 32000 fluorescence intensity (a.u.).

In the case of “AAACAGAGGGGAAGAGAGAGGATCGTCGTCGACGATGATGCGGAGTCACCTAGTGCAG”, the binding signal is 3200 fluorescence intensity (a.u.). The same measure for “CGTCCAAATATTATTTCCTGCGCGTGGTTTACAAAAGAGGCGGAGTCACCTAGTGCAG”: 47300 fluorescence intensity (a.u.). As for “GTGTAGTTGGAGCGCGCGGTGGAAGATGAACAAGCTCAGCCGGAGTCACCTAGTGCAG”, the figure is 41200 fluorescence intensity (a.u.).

For “CGCTCCGTCAGCCACGTAGACGCTACGTCGGCCAAAACCGCGGAGTCACCTAGTGCAG”, the binding signal is 14900 fluorescence intensity (a.u.). The same measure for “ACCTGGTAACTGAACACAGGATGGAAACTCTGAATAATGACGGAGTCACCTAGTGCAG”: 3250 fluorescence intensity (a.u.).

Take “ATTATGTAATGCCTGTTGATGTCAGACCACTCCAAATGCTCGGAGTCACCTAGTGCAG”: the binding signal is 3480 fluorescence intensity (a.u.). “ACTAAATCCTCAACCACCTCATATGTTTATGTACCATCGACGGAGTCACCTAGTGCAG”: the binding signal is 3510 fluorescence intensity (a.u.). As for “AATTGGGATCAAAGCCTTCATGTTCATAGCAAATCAAGAGCGGAGTCACCTAGTGCAG”, the figure is 45900 fluorescence intensity (a.u.); as for “AGAAGTATTTCTGCGTCATTGTTGGAAATTATATTTCTAGCGGAGTCACCTAGTGCAG”, 3650 fluorescence intensity (a.u.). Turning to “CACTAGCTTGTTATATTTACGTGGCACACTTTGATGAGTACGGAGTCACCTAGTGCAG”, the binding signal is 11500 fluorescence intensity (a.u.). For “CACAAATGAAGAAACAAGGTGTTGCATCACCAGTCATGGGCGGAGTCACCTAGTGCAG”, the binding signal is 6740 fluorescence intensity (a.u.). As for “CGCAGCACGCACGCACGCAGACACGCCCACGCGTTGCGGCCGGAGTCACCTAGTGCAG”, the figure is 3550 fluorescence intensity (a.u.); as for “CGCGCGTCTCGACTCCGTCCCAATCGATCGATCGATCGCGCGGAGTCACCTAGTGCAG”, 12800 fluorescence intensity (a.u.). The same measure for “TTGCGACGGCCATCCTCCGCGCGCGTGACACCAACGCCACCGGAGTCACCTAGTGCAG”: 4880 fluorescence intensity (a.u.); for “CAGTCCACATAACCTGAACCCAGCGTCAATCCGCAAGCAACGGAGTCACCTAGTGCAG”: 40200 fluorescence intensity (a.u.). Consider “TTTACTGTAGCACCACATTGTCAAATTATGACGTAATTAGCGGAGTCACCTAGTGCAG”, for which the binding signal was 5440 fluorescence intensity (a.u.). As for “CCTCCTTTTCTTCTCCACGTATACAATCAGTCTAGTTGGACGGAGTCACCTAGTGCAG”, the figure is 5040 fluorescence intensity (a.u.); as for “CATCCATCCGGTCAAAGCAGCCGGCCACGTGGCGTGTCCCCGGAGTCACCTAGTGCAG”, 28100 fluorescence intensity (a.u.). As for “TTTCAGTAGCGTCGGCTGCTCTATCTACTTGCATTGCCTGCGGAGTCACCTAGTGCAG”, the figure is 41000 fluorescence intensity (a.u.); as for “CTCCTCCGCCGCCGCCGCTCCCAGCCTGCACGCCGGCCGCCGGAGTCACCTAGTGCAG”, 26200 fluorescence intensity (a.u.). Regarding “ATAAAAGAGAAGAGCAGCAGGCCAGCTGCAGGACGGACTTCGGAGTCACCTAGTGCAG”, the binding signal is 3820 fluorescence intensity (a.u.). Turning to “CCGTCTTCTTCCTCCACGTTCCTATCCATGGCGCCAGTTCCGGAGTCACCTAGTGCAG”, the binding signal was 41400 fluorescence intensity (a.u.). The same measure for “TGGTACATGGTGTGCCCTACCGAGCTTAGTCAACCACTTTCGGAGTCACCTAGTGCAG”: 3230 fluorescence intensity (a.u.); for “ACCACCCGAGACGCGACGTGGCGGCGGGCATGCAGCACCCCGGAGTCACCTAGTGCAG”: 5050 fluorescence intensity (a.u.); for “TAATGAATTAGGGCATTGGATGTACCAACTTATGTTATATCGGAGTCACCTAGTGCAG”: 23300 fluorescence intensity (a.u.).
